The subject of one assay is Staphylococcus aureus. In words: Antibacterial activity against Staphylococcus aureus MRSA ATCC 43300 (CO-ADD:GP_020); MIC in CAMBH media using NBS plates, by Resazurin F(560/590). It is filed as functional. The following applies: Concentration 20 uM, ASSAY_TEST Inhibition of Bacterial Growth, detection method Resazurin, Fluorescence (ex560/em590), MEDIA CAMHB, plate type 384well, CORNING #3640, time 18 hr. (Resazurin is reduced to fluorescent resorufin, in cell work by metabolically active cells.)

For another assay, the system named is Acinetobacter baumannii. In words: Antibacterial activity against Acinetobacter baumannii ATCC 19606 (CO-ADD:GN_034); MIC in CAMBH media using NBS plates, by Resazurin F(560/590). It is filed as functional. The settings on record: Concentration 20 uM, ASSAY_TEST Inhibition of Bacterial Growth, detection method Resazurin, Fluorescence (ex560/em590), MEDIA CAMHB, plate type 384well, CORNING #3640, time 18 hr.

The subject of another assay is Escherichia coli. In words: Antibacterial activity against Escherichia coli ATCC 25922 (CO-ADD:GN_001); MIC in CAMBH media using NBS plates, by Resazurin F(560/590). It is filed as functional. The settings on record: Concentration 20 uM, ASSAY_TEST Inhibition of Bacterial Growth, detection method Resazurin, Fluorescence (ex560/em590), MEDIA CAMHB, plate type 384well, CORNING #3640, time 18 hr.

In a further assay the test system is Klebsiella pneumoniae. The following applies: Concentration 20 uM; ASSAY_TEST Inhibition of Bacterial Growth; detection method Absorption (OD600); MEDIA CAMHB; plate type 384well; NBS; CORNING #3640; time 18 hr.
The subject of the next assay is Candida albicans. The settings on record: 20 µM.
For a further assay, the system named is Cryptococcus neoformans. The settings on record: Concentration 20 uM; ASSAY_TEST Inhibition of Fungal Growth; detection method Resazurin; Absorption (OD600-OD570); plate type 384well; NBS; CORNING #3640.

In ChEMBL document CHEMBL4296182, “CO-ADD screening of NIH NCI Diversity Set V” one finds Inhibition data, which are given here for 25 compounds.

For part of these data: Potency and affinity values are given separately.

In general, Inhibition refers to the change of the read-out against control, counted positive when it falls.

`O=c1nc(Oc2ccccc2)nc2ncccn12`: the Inhibition with Staphylococcus aureus was 18.68%; with Acinetobacter baumannii, 13.4%; in the assay with Escherichia coli, 27.8%; in the assay on Klebsiella pneumoniae it was 4.93%; with Candida albicans, 7.13%; in the assay on Cryptococcus neoformans, -13.98%.
With `NC(=O)/C(=C\c1ccncc1)c1cccc2ccccc12`, the Inhibition with Staphylococcus aureus is 3.23%; in the assay with Acinetobacter baumannii it was -18.71%; in the assay on Escherichia coli, 6.96%; in the assay on Klebsiella pneumoniae, 13.72%; in the assay with Candida albicans, -4.11%; in the assay on Cryptococcus neoformans, -6.45%.
In the case of `O=C(/C=C\c1ccc2ccccc2n1)c1cc(Cl)ccc1O`, the Inhibition with Staphylococcus aureus was -11.69%; in the assay on Acinetobacter baumannii it was -4.27%; with Escherichia coli it was -19.12%; with Klebsiella pneumoniae, 3.11%; with Candida albicans it was 16.4%; in the assay on Cryptococcus neoformans, -1.96%.
Take `CCNc1ccccc1C(=O)O`: the Inhibition in the assay on Staphylococcus aureus is 19.64%; with Acinetobacter baumannii it was -10.34%; in the assay with Escherichia coli, 13.74%; in the assay on Klebsiella pneumoniae, 16.83%; with Candida albicans, 5.51%; in the assay with Cryptococcus neoformans it was 2.27%.
Consider `CN(CCC#N)c1ccc(/C=C(\C#N)c2cccc(C(F)(F)F)c2)cc1`, for which the Inhibition with Staphylococcus aureus was -1.81%; in the assay with Acinetobacter baumannii, 5.38%; in the assay on Escherichia coli, -0.01%; in the assay with Klebsiella pneumoniae it was 0.85%; with Candida albicans, 3.04%; in the assay on Cryptococcus neoformans, -3.8%.
For `Cc1nc2nc(C(F)(F)F)[nH]c2nc1C`, the Inhibition in the assay on Staphylococcus aureus is 10.93%; in the assay on Acinetobacter baumannii it was 9.55%; in the assay with Escherichia coli, -5.58%; with Klebsiella pneumoniae, 7.77%; in the assay with Candida albicans, 3.03%; in the assay on Cryptococcus neoformans, -5.2%.
Regarding `Cn1c(=O)c2c(ncn2CCOC(=O)C(C)(C)Oc2ccc(Cl)cc2)n(C)c1=O` [THEOFIBRATE], the Inhibition in the assay with Staphylococcus aureus was -5.55%; in the assay with Acinetobacter baumannii, -11.51%; in the assay with Escherichia coli it was 14.7%; in the assay on Klebsiella pneumoniae, 11.96%; in the assay on Candida albicans, 0.53%; with Cryptococcus neoformans it was -5.77%.
Take `CCN(CC)CCN1c2ccccc2Sc2ccc3ccccc3c21`: the Inhibition was 2.63% in the assay on Staphylococcus aureus; -0.08% with Acinetobacter baumannii; 11.87% in the assay on Escherichia coli; 8.87% in the assay with Klebsiella pneumoniae; 0.24% in the assay with Candida albicans; -5.58% in the assay on Cryptococcus neoformans.
As for `CC(C)=C(c1ccc(Cl)cc1)c1c(N)ncnc1N`, the Inhibition was 3.52% in the assay with Staphylococcus aureus; -10.84% in the assay on Acinetobacter baumannii; 10.95% in the assay on Escherichia coli; 14.5% in the assay with Klebsiella pneumoniae; -0.84% in the assay on Candida albicans; -5.15% in the assay with Cryptococcus neoformans.
For `Cc1nc2ccccc2nc1NS(=O)(=O)c1ccc(N)cc1`, the Inhibition with Staphylococcus aureus was -35.57%; in the assay on Acinetobacter baumannii, -9.78%; in the assay with Escherichia coli, -4.56%; in the assay with Klebsiella pneumoniae it was 7.2%; in the assay with Candida albicans it was 4.92%; in the assay with Cryptococcus neoformans it was -5.27%.
As to `CC1=CC(=C2C=CC(=O)C=C2)C=C(C)N1C`, the Inhibition is 0.37% in the assay on Staphylococcus aureus; -6.52% in the assay with Acinetobacter baumannii; 4.86% in the assay on Escherichia coli; -4.58% in the assay on Klebsiella pneumoniae; 4.83% in the assay with Candida albicans; -12.1% in the assay with Cryptococcus neoformans.
In the case of `COc1ccccc1NC(=O)Nc1cc(C(C)C)ccc1C`, the Inhibition was 13.43% in the assay with Staphylococcus aureus; 2.93% in the assay with Acinetobacter baumannii; -1.81% in the assay with Escherichia coli; -0.93% in the assay with Klebsiella pneumoniae; 0.16% in the assay with Candida albicans; -4.04% in the assay on Cryptococcus neoformans.
On to `Oc1ccc(Cc2ccccc2Cl)c(O)c1`, for which the Inhibition in the assay on Staphylococcus aureus is 14.48%; with Acinetobacter baumannii, -16.11%; in the assay on Escherichia coli it was 10.23%; in the assay on Klebsiella pneumoniae, 8.44%; with Candida albicans, -1.58%; in the assay with Cryptococcus neoformans it was -12.35%.
Consider `N#Cc1cnn2ccn(C3OC(CO)C(O)C3O)c12` (stereo not given), for which the Inhibition was 2.98% in the assay on Staphylococcus aureus; -3.63% in the assay with Acinetobacter baumannii; 8.76% with Escherichia coli; 13.94% in the assay with Klebsiella pneumoniae; 4.75% with Candida albicans; -11.71% in the assay on Cryptococcus neoformans.
Turning to `Cc1nc(N)nc(O)c1CCCNc1ccc(CCC2(CCl)OCCO2)cc1`, the Inhibition with Staphylococcus aureus was 17.48%; in the assay on Acinetobacter baumannii it was 2.84%; with Escherichia coli, 11.06%; with Klebsiella pneumoniae, 8.53%; with Candida albicans it was 1.57%; in the assay with Cryptococcus neoformans it was 3.7%.
For `Nc1nc(SCc2ccccc2)sc1C(=O)N1CCCCC1`, the Inhibition in the assay with Staphylococcus aureus is 18.6%; in the assay on Acinetobacter baumannii, 4.73%; in the assay on Escherichia coli, 3.88%; in the assay with Klebsiella pneumoniae, 21.18%; in the assay on Candida albicans, 8.19%; in the assay on Cryptococcus neoformans it was -7.01%.
With `COc1ccc(Nc2cc(C)nc(N)n2)cc1`, the Inhibition with Staphylococcus aureus is -7.83%; in the assay on Acinetobacter baumannii it was -5.29%; in the assay with Escherichia coli, -4.32%; with Klebsiella pneumoniae it was 2.7%; in the assay on Candida albicans, 1.31%; with Cryptococcus neoformans, -3.23%.
With `Cc1cc(C)c2c(SC(C)C)nc(N)nc2n1`, the Inhibition was -0.52% in the assay with Staphylococcus aureus; -6.63% in the assay with Acinetobacter baumannii; 2.33% in the assay on Escherichia coli; 4.23% with Klebsiella pneumoniae; 0.54% with Candida albicans; -10.66% in the assay on Cryptococcus neoformans.
Turning to `c1ccc(Sc2ncnc3ccccc23)cc1`, the Inhibition with Staphylococcus aureus is 3.09%; in the assay with Acinetobacter baumannii, -14.3%; in the assay on Escherichia coli it was 12.91%; in the assay with Klebsiella pneumoniae, 8.16%; in the assay with Candida albicans it was 2.99%; in the assay with Cryptococcus neoformans it was -14.16%.
Turning to `CNC(=O)c1nn(C)c(=O)[nH]c1=O`, the Inhibition with Staphylococcus aureus is 3.46%; in the assay on Acinetobacter baumannii it was -10.49%; in the assay with Escherichia coli, 19.05%; with Klebsiella pneumoniae it was 15.09%; in the assay with Candida albicans it was 4.6%; in the assay on Cryptococcus neoformans, -7.3%.
`CC1=CC(=O)Nc2cncnc2N1`: the Inhibition was 4.06% in the assay on Staphylococcus aureus; -8.47% in the assay with Acinetobacter baumannii; 8.98% with Escherichia coli; 13.83% in the assay with Klebsiella pneumoniae; 0.16% in the assay with Candida albicans; 0.91% in the assay on Cryptococcus neoformans.
Consider `CSC(=NS(=O)(=O)c1ccccc1)NNC(=O)c1c(-c2c(Cl)cccc2Cl)noc1C`, for which the Inhibition in the assay on Staphylococcus aureus was 2.63%; in the assay on Acinetobacter baumannii, 2.35%; with Escherichia coli, -1.44%; in the assay with Klebsiella pneumoniae, 10.18%; with Candida albicans it was 6.77%; in the assay with Cryptococcus neoformans it was -2.9%.
With `O=C(OCC(O)COC(=O)c1cccnc1)c1cccnc1`, the Inhibition was 6.08% with Staphylococcus aureus; 10.73% with Acinetobacter baumannii; 2.79% in the assay with Escherichia coli; 3.04% in the assay with Klebsiella pneumoniae; 1.84% with Candida albicans; -7.06% in the assay with Cryptococcus neoformans.
On to `O=C(NCc1ccco1)Nc1cccc([N+](=O)[O-])c1`, for which the Inhibition in the assay with Staphylococcus aureus is 14.39%; in the assay on Acinetobacter baumannii it was 8.34%; in the assay with Escherichia coli, -1.12%; in the assay with Klebsiella pneumoniae, 10.94%; in the assay on Candida albicans, 3.5%; in the assay with Cryptococcus neoformans, -10.49%.
For `O=[N+]([O-])C1C(c2ccccc2)C12c1ccccc1-c1ccccc12` (stereo not given), the Inhibition in the assay with Staphylococcus aureus is 1.75%; with Acinetobacter baumannii, -9.94%; in the assay with Escherichia coli, 13.79%; in the assay on Klebsiella pneumoniae it was -4%; with Candida albicans it was -1.91%; in the assay on Cryptococcus neoformans, -10.55%.
